MCL1 BIM primary – MCL1-BIM-BH3 interaction inhibition (human) | 320,000 compounds, 0.68% hits | Q07820 | inhibition, % at 10.9 µM | GST-MCL1 / FITC-Bim-BH3 fluorescence polarization;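 active means inhibition above the mean inhibition of all tested compounds plus 3 SD, set per campaign, cut at about 40% in these data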;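 further: 0% = DMSO wells and 100% = unlabeled Bim-BH3 peptide control; higher means more loss of mP so more displacement of Bim peptide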
Target sequence (Q07820 whole entry, looked up): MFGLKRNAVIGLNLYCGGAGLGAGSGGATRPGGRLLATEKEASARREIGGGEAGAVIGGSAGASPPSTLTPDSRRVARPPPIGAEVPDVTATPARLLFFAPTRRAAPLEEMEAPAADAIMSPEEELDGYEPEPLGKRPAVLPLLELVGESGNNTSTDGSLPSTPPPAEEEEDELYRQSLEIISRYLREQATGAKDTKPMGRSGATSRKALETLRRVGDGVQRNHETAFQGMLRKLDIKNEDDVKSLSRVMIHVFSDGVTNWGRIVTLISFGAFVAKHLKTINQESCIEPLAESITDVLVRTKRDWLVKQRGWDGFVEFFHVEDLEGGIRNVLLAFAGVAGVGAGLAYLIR
Mcl1-Noxa inh – disrupts binding of human Mcl-1 to Noxa peptide; TR-FRET Mcl-1/Noxa peptide binding, 2 h; inhibition, % at 21.7 µM; 220,000 compounds, 1.5% hits;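 active means compounds that cut the protein-peptide binding signal by more than 50% relative to plate controls in a single-dose test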;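 further: His-tagged Mcl-1 with rhodamine Noxa BH3 peptide and terbium anti-His antibody; 0% = Mcl-1 plus Noxa peptide wells and 100% = peptide-only wells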
GLD-1 RNA inh – GLD-1-TGE RNA interaction inhibition (C. elegans); Q17339; purified GLD-1 + fluorescein TGE RNA, fluorescence polarization; inhibition, % at 5.96 µM; 320,000 compounds, 0.44% hits;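 active means percent inhibition above a per-plate cutoff, the plate mean of test compounds plus 3 SD, cut at about 30% in these data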;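 further: 0% = DMSO wells with GLD-1 and probe and 100% = wells lacking GLD-1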
Mcl1 Bid PPI – disrupts binding of human Mcl-1 to Bid peptide; TR-FRET Mcl-1/Bid-Dy647 peptide binding, 1536-well; 220,000 compounds, 0.97% hits; inhibition, % at 21.7 µM; AID 1021;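 active means compounds that cut the binding signal by more than half at the single screening dose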;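 further: His-tagged Mcl-1 with europium anti-His antibody binding Bid BH3 peptide; 0% = Mcl-1 plus peptide wells and 100% = peptide-only wells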
Bim-Mcl-1 – human Bim-Mcl-1 interaction inhibition. Bead-based flow cytometry, Bim peptide-Mcl-1 binding. 190,000 compounds, 0.1% hits. inhibition, % at 10 µM. Q07820. AID 1009; in the data active means inhibition above about 40%;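 further: 0% = no compound tracer wells and 100% = peptide blocker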
Bcl-xL primary – blocks human Bcl-xL binding to Bim BH3 peptide. GST-Bcl-xL / FITC-Bim BH3 peptide fluorescence polarization. AID 2129. 320,000 compounds, 0.7% hits. inhibition, % at 10.9 µM;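 active means inhibition above the mean of all tested compounds plus 3 SD, cutoff set per campaign, cut at about 30% in these data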;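 further: 0% = DMSO wells and 100% = unlabeled Bim-BH3 peptide competitor; inhibitors lower millipolarization by displacing the labeled peptide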
Target sequence (Q07817 whole entry, looked up): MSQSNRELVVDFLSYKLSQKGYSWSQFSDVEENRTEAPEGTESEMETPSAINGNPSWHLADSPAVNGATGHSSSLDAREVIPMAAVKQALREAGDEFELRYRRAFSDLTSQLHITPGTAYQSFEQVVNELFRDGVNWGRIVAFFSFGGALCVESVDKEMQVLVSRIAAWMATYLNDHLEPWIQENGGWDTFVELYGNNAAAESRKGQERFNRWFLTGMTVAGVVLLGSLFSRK
* hit, by the source's call; nt = not tested or not shown. Shown are actives, neighbours in structure and some others; about 2.3% of the full set was active somewhere.

SMILES | MCL1 BIM primary | Mcl1-Noxa inh | GLD-1 RNA inh | Mcl1 Bid PPI | Bim-Mcl-1 | Bcl-xL primary
CCOc1cc(/C=C(\C#N)c2[nH]nc(N)c2C#N)ccc1O | -1.4 | 77.5* | -28.8 | -56.1 | 16.0 | 9.2
Cc1c2c(=O)n(-c3nc4ccccc4s3)nc-2cc(O)n1Cc1ccccc1 | nt | 73.4* | nt | -98.7 | nt | nt
O=C(N/N=C/c1ccc([N+](=O)[O-])o1)c1cc2c(ccc3ccccc32)o1 | nt | 38.3 | nt | 87.6* | 3.0 | nt
CSc1nc(N)c2c3c(sc2n1)COC(C(C)C)C3 (centres undefined) | -1.6 | 17.1 | 1.8 | -22.0 | 0.0 | 0.2
COc1cccc(NC(=O)c2cccnn2)c1 | 3.1 | nt | 1.9 | nt | nt | 3.4
O=Cc1cn(-c2ccccc2)nc1-c1cc2cc(O)ccc2oc1=O | -14.0 | 37.6 | 6.2 | 61.2* | -2.0 | -34.9
Cc1cc(O)ccc1N/C=C(\C#N)c1nc2ccccc2o1 | -5.4 | 27.7 | 3.1 | 92.7* | -2.0 | 4.0
Nc1cccnc1Sc1cc(Cl)c(Cl)cc1Cl | 0.4 | 87.8* | 7.5 | 19.5 | -3.0 | 4.3
CCN(C(=O)COC(=O)c1ccc(=O)n(Cc2ccccc2)n1)C1CCCCC1 | 5.0 | nt | 2.2 | nt | nt | 2.1
CCc1ccc(C(CC(=O)c2ccc(Cl)cc2)C(=O)O)cc1 (centres undefined) | 7.2 | 6.6 | 2.3 | 95.5* | -2.0 | 7.9
COc1cc(/C=N/NC(=O)CN(Cc2ccco2)S(=O)(=O)c2ccccc2)ccc1O | -2.1 | 23.6 | -1.7 | -22.6 | 45.0* | 5.9
COCCn1c(N)c(C(=S)NC(=O)c2cccs2)c(=O)[nH]c1=O | 7.5 | 70.1* | 3.2 | -6.3 | nt | 11.3
O=C1CCCN1CCCNc1nc2c(S(=O)(=O)c3ccccc3)nnn2c2ccc(Cl)cc12 | -2.0 | nt | 3.6 | nt | nt | 4.6
Cc1cc(C2=NNC(=NC3CC3)SC2)c(C)n1Cc1ccco1 | 3.4 | 19.0 | 3.4 | -38.6 | 61.0* | 7.0
O=C(C1CC1)N1N=C(c2ccccc2)CC1(O)C(F)(F)C(F)(F)F (centres undefined) | 5.6 | nt | -1.6 | nt | nt | 1.9
CN(C)c1ccc(/C=C/C=C2/SC(=S)N(c3ccccc3)C2=O)cc1 | 22.4 | -4.0 | -25.1 | -22.4 | 22.0 | 36.1*
Cc1cc(O)ccc1C1(c2ccc(O)cc2C)OC(=O)c2ccccc21 | 7.5 | 14.5 | 6.6 | -14.5 | -3.0 | 5.6
C[C@](N)(Cc1ccc(O)c(O)c1)C(=O)O | nt | 14.1 | nt | -21.6 | 5.0 | nt
Cc1cc(C)c(NC(=O)CSc2nnnn2-c2cccnc2)c(C)c1 | 1.7 | nt | -1.8 | nt | nt | -0.7
CCc1cc(CN2CCOCC2)c(NC(=O)c2ccccc2)s1 | -1.4 | 6.6 | -2.8 | -22.3 | -2.0 | 0.5
COC(=O)c1c(C)[nH]c(C)c1C(C)=O | -2.4 | 4.9 | 7.5 | 71.2* | nt | -0.5
Cc1ccc2nc(-c3ccccc3)cn2c1 | 2.8 | 18.1 | -5.5 | -1.1 | 2.0 | 1.3
CCOc1ccc(S(=O)(=O)N(CC(=O)Nc2cccnc2)c2ccc(F)cc2)cc1 | 3.0 | nt | 7.4 | nt | nt | 1.4
Cc1[nH]c2ccccc2c1/C=N/Nc1ccc([N+](=O)[O-])cc1 | -60.6 | 75.4* | -30.3 | -54.8 | -20.0 | -11.6
COc1ccc(N2C(=O)CC(NC34CC5CC(CC(C5)C3)C4)C2=O)c(OC)c1 (centres undefined) | 1.1 | 33.4 | 3.4 | 57.4* | 1.0 | 8.7
SMILES | MCL1 BIM primary | Mcl1-Noxa inh | GLD-1 RNA inh | Mcl1 Bid PPI | Bim-Mcl-1 | Bcl-xL primary
CCOc1cc(C=O)ccc1OCC(N)=O | 3.7 | 17.0 | 5.6 | -19.8 | -1.0 | 3.8
COc1cc(-c2cc(-c3ccc(O)cc3)nc(N)c2C#N)ccc1O | 1.0 | 30.7 | -8.0 | -28.6 | 9.0 | 1.2
CCCn1c(SC(C)C(=O)NCC2CCCO2)nc2sc(CC)cc2c1=O (centres undefined) | 4.4 | nt | 2.9 | nt | nt | 3.7
O=C(N/N=C/c1cccnc1)c1cc2ccccc2o1 | -3.6 | -1.9 | 0.9 | -12.5 | -4.0 | -1.0
O=C(NCC1CCCO1)C1CCN(S(=O)(=O)Cc2ccccc2)CC1 (centres undefined) | -0.8 | 11.8 | 150.8* | -4.4 | 4.0 | 1.6
O=C1/C(=C\c2ccc(O)cc2)SC(=S)N1c1cccnc1 | 11.7 | 73.1* | -25.1 | 6.5 | 0.0 | 7.5
CC(C)(C)C1=CC(=O)C(=O)C(C(C)(C)C)=C1 | 26.5 | 63.3* | 4.7 | 39.0 | -7.0 | 17.1
COCc1cc(=O)n2[nH]c(-c3ccsc3-n3c(C)ccc3C)cc2n1 | 7.5 | 68.9* | -2.3 | -24.8 | -3.0 | 7.1
N#CC1=C(N)N(c2ccc(F)cc2)C2=C(C1c1ccc(O)cc1)S(=O)(=O)CC2 (centres undefined) | nt | 89.5* | nt | 30.4 | 21.0 | nt
CCOc1cc(N2CCOCC2)c(OCC)cc1NC(=O)c1cc(-c2ccco2)nc2ccccc12 | 14.2 | 49.4 | 0.0 | 78.4* | -3.0 | 7.4
COc1cc(N2CCCC2)c(OC)cc1/C=C(/C#N)c1cccc(F)c1 | -94.0 | 79.6* | -50.5 | -21.2 | -22.0 | -32.5
Oc1ccc(C=Nc2cccc3ncccc23)c(O)c1 | 29.0 | 4.0 | 54.8* | -61.6 | 0.0 | 29.0
Cc1ccc(S(=O)(=O)Nc2ccc(S(=O)(=O)Nc3nccs3)cc2)c([N+](=O)[O-])c1 | 3.4 | nt | -0.1 | nt | nt | 7.0
CC(C)Cc1nnc(NC(=O)CCC(=O)NC2CCCC2)s1 | -0.7 | nt | -1.0 | nt | nt | 2.6
O=c1[nH]c(Nc2ccccc2)cc2ccccc12 | 38.5 | -9.2 | 55.2* | -41.5 | -3.0 | 54.2*
Cc1ccc(CN2CC[C@H]3C=CCc4cccc(c43)C2)cc1 | 4.9 | nt | 10.7 | nt | nt | 6.3
CN(C)c1ccc(NC(=O)Nc2ccc3snnc3c2)cc1 | 13.8 | 92.6* | 5.3 | -67.1 | 5.0 | 14.4
N#CC1=C(N)C2=C(N3CCCCC3)CCCC2C1(C#N)C#N (centres undefined) | 34.9 | 12.8 | 18.1 | -66.6 | 1.0 | 25.4
O=C(COC(=O)c1ccccc1Oc1ccccc1)NCc1ccco1 | 9.2 | 52.1* | 0.3 | -26.2 | -3.0 | 2.8
Cc1ccc2nc(SCC(=O)NCc3ccccc3)nc(=O)n2c1 | 8.2 | nt | -7.0 | nt | nt | -0.4
CCOc1cc(C=O)ccc1OS(=O)(=O)c1ccc(NC(C)=O)cc1 | -1.1 | 38.8 | -3.2 | 52.0* | -1.0 | 5.2
COc1cccc(NC(=O)CC(=O)c2ccccc2)c1 | -4.8 | nt | -2.3 | nt | nt | -0.1
O=c1c(-c2ccccc2)coc2c(CN3CCCC3)c(O)ccc12 | 6.3 | 2.9 | 4.3 | -8.6 | -2.0 | 1.4

Compound activity from PubChem.
